According to PubChem BioAssay (NCATS):
Records with an inconclusive call do not appear. The source made the active and inactive calls. The call rests on the fitted dose curve; in most records, active means well fitted curve in the direction sought with a large enough effect; inconclusive means small, poorly fitted or top-dose-only effect, or another doubt; inactive means no such curve, though single readings can be large; an effect the other way counts as inactive or inconclusive.

Tests used:
[1] = qHTS of pediatric cancer cell lines to identify multiple opportunities for drug repurposing: Primary screen for NB-EBc1 cells (AID 1347095)
Method in brief: (§1)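 Cells seeded at 500-1,000 cells/well in growth media, rested 5 hours at 37 degrees C, 5% CO2, then dosed; MIPE compounds at 11-point (from 0.78 nM) and NPC at 8-point (from 0.59 nM) final concentrations. Viability by CellTiter-Glo luminescence after 48 hours.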

[2] = qHTS of pediatric cancer cell lines to identify multiple opportunities for drug repurposing: Primary screen for Saos-2 cells (AID 1347097); further: nearly all actives have a fitted effect of over 40% in size
Method in brief: as §1

[3] = qHTS of pediatric cancer cell lines to identify multiple opportunities for drug repurposing: Primary screen for SK-N-SH cells (AID 1347098);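 further: DMSO served as neutral control and bortezomib at 2.3 µM as positive control; nearly all actives have a fitted effect of over 65% in size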
Method in brief: (§2)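 Cells (500-1,000/well) rested 5 h, then received compounds for 48 h; metabolically active cells were measured by CellTiter-Glo luminescence. Final concentrations spanned up to 46 µM (MIPE, 11-point) or 0.59 nM-46 µM (NPC, 8-point) in primary screens, 11-point in follow-ups.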

[4] = qHTS of pediatric cancer cell lines to identify multiple opportunities for drug repurposing: Primary screen for NB1643 cells (AID 1347099); further: nearly all actives have a fitted effect of over 50% in size
Method in brief: as §1

[5] = qHTS of pediatric cancer cell lines to identify multiple opportunities for drug repurposing: Primary screen for LAN-5 cells (AID 1347100); further: potency means the concentration at half of the fitted maximal effect
Method in brief: (§3)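 Viability after 48 h compound treatment at 37C, 500-1,000 cells/well, read as ATP luminescence with CellTiter-Glo. Primary screens used 11-point (MIPE, 0.78 nM-46 µM) or 8-point (NPC, 0.59 nM-46 µM) final concentrations; follow-up screens used 11-point dilutions.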

[6] = qHTS of pediatric cancer cell lines to identify multiple opportunities for drug repurposing: Primary screen for BT-12 cells (AID 1347101); further: nearly all actives have a fitted effect of over 25% in size; further: potency means the concentration at half of the fitted maximal effect
Method in brief: as §2

[7] = qHTS of pediatric cancer cell lines to identify multiple opportunities for drug repurposing: Primary screen for Rh18 cells (AID 1347102); further: nearly all actives have a fitted effect of over 65% in size
Method in brief: as §3

[8] = qHTS of pediatric cancer cell lines to identify multiple opportunities for drug repurposing: Primary screen for OHS-50 cells (AID 1347103); further: nearly all actives have a fitted effect of over 40% in size; further: potency means the concentration at half of the fitted maximal effect
Method in brief: as §2

[9] = qHTS of pediatric cancer cell lines to identify multiple opportunities for drug repurposing: Primary screen for RD cells (AID 1347104); further: nearly all actives have a fitted effect of over 55% in size
Method in brief: as §1

[10] = qHTS of pediatric cancer cell lines to identify multiple opportunities for drug repurposing: Primary screen for MG 63 (6-TG R) cells (AID 1347105); further: nearly all actives have a fitted effect of over 50% in size
Method in brief: as §1

[11] = qHTS of pediatric cancer cell lines to identify multiple opportunities for drug repurposing: Primary screen for control Hh wild type fibroblast cells (AID 1347106);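 further: series mostly up to about 46 µM; a drop in luminescence marks cytotoxicity and a rise apparent proliferation; nearly all actives have a fitted effect of over 55% in size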
Method in brief: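 Cells (500-1,000/well) in growth media were settled 5 h at 37 degrees C, then given compounds for 48 h. Viability was read as CellTiter-Glo luminescence. Primary runs used MIPE at 11 points (0.78 nM-46 µM) and NPC at 8 points (0.59 nM-46 µM); follow-ups used 11 points.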

[12] = qHTS of pediatric cancer cell lines to identify multiple opportunities for drug repurposing: Primary screen for Rh30 cells (AID 1347107); further: series mostly up to about 46 µM; nearly all actives have a fitted effect of over 75% in size
Method in brief: as §3

[13] = qHTS of pediatric cancer cell lines to identify multiple opportunities for drug repurposing: Primary screen for Rh41 cells (AID 1347108);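 further: series mostly up to about 46 µM; luminescence drop marks cytotoxic hits; nearly all actives have a fitted effect of over 70% in size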
Method in brief: as §1

[14] = qHTS of pediatric cancer cell lines to identify multiple opportunities for drug repurposing: Primary screen for U-2 OS cells (AID 1347096); further: nearly all actives have a fitted effect of over 50% in size
Method in brief: as §3

[15] = qHTS of pediatric cancer cell lines to identify multiple opportunities for drug repurposing: Confirmatory screen for NB1643 cells (AID 1347109); further: nearly all actives have a fitted effect of over 45% in size
Method in brief: as §3

[16] = qHTS of pediatric cancer cell lines to identify multiple opportunities for drug repurposing: Confirmatory screen for A673 cells (AID 1347110); further: nearly all actives have a fitted effect of over 65% in size; further: potency means the concentration at half of the fitted maximal effect
Method in brief: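 A673 cells at 500-1,000 cells/well were dosed 5 h after plating, in dilution series up to 46 uM final; primary runs used 8 or 11 points and confirmatory runs used 11 points. Viability was read by CellTiter-Glo luminescence after 48 h, against DMSO and 2.3 uM bortezomib controls.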

[17] = qHTS of pediatric cancer cell lines to identify multiple opportunities for drug repurposing: Confirmatory screen for SK-N-MC cells (AID 1347111);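 further: cells exposed to compound for 48 h before the readout; nearly all actives have a fitted effect of over 70% in size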; further: potency means the concentration at half of the fitted maximal effect
Method in brief: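 SK-N-MC cells at 500-1,000 cells/well in growth media were pre-incubated 5 h, then exposed to compounds at 11-point dilutions for 48 h at 37 degrees C, 5% CO2. Viability was read as CellTiter-Glo luminescence.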

[18] = qHTS of pediatric cancer cell lines to identify multiple opportunities for drug repurposing: Confirmatory screen for LAN-5 cells (AID 1347113); further: nearly all actives have a fitted effect of over 65% in size
Method in brief: as §3

[19] = qHTS of pediatric cancer cell lines to identify multiple opportunities for drug repurposing: Confirmatory screen for BT-12 cells (AID 1347112); further: nearly all actives have a fitted effect of over 55% in size
Method in brief: as §3

[20] = qHTS of pediatric cancer cell lines to identify multiple opportunities for drug repurposing: Confirmatory screen for DAOY cells (AID 1347114); further: nearly all actives have a fitted effect of over 65% in size
Method in brief: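 Viability measured as metabolically active cells via CellTiter-Glo luminescence following 48 hours of compound exposure, 11-point dilutions in confirmatory testing. 500-1,000 cells/well plated 5 hours before dosing; controls were DMSO and 2.3 µM bortezomib.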

Measured: Potency

CC(C)(C)c1nnc(NS(=O)(=O)c2ccccc2)s1
not listed: [14] | [15] | [16] | [17] | [18] | [19] | [20]
inactive: all other assays above

Cc1ccc(C(=O)C(=O)O)cc1C
not listed: [14] | [15] | [16] | [17] | [18] | [19] | [20]
inactive: all other assays above

CCOc1ccccc1OCC1CNCCO1 (configuration not stated)
inactive: [1] | [14] | [3] | [5] | [6] | [7] | [9] | [10] | [11] | [12] | [13]

CN(C)[C@@H]1C(=O)C(C(N)=O)=C(O)[C@@]2(O)C(=O)C3=C(O)c4c(O)cccc4C[C@H]3C[C@@H]12
active: [6] 17.4 µM
inactive: [1] | [14] | [3] | [4] | [9] | [10] | [11] | [12] | [13]

CC(=O)[C@@]1(O)CC[C@H]2[C@@H]3C[C@H](C)C4=CC(=O)CC[C@]4(C)[C@H]3CC[C@@]21C
active: [8] 27.6 µM | [16] 0.261 µM | [17] 4.14 µM
not listed: [2] | [5] | [6] | [9] | [19] | [20]
inactive: all other assays above

CCN1CCCC1CN (configuration not stated)
not listed: [13] | [14] | [15] | [16] | [17] | [18] | [19] | [20]
inactive: all other assays above

CCC(=O)O[C@]1(C(=O)COC)[C@@H](C)C[C@H]2[C@@H]3CCC4=CC(=O)C=C[C@]4(C)C3(F)[C@@H](O)C[C@@]21C (some centres not stated)
not listed: [2] | [4] | [11] | [18]
inactive: all other assays above

CCC(C(=O)OCCN1CCOC(c2ccccc2)C1C)c1ccccc1 (configuration not stated)
inactive: [1] | [14] | [4] | [5] | [7] | [9] | [10] | [11] | [12] | [13]

NS(=O)(=O)c1cc(C(=O)NN2C[C@H]3[C@H]4CCC(C4)[C@H]3C2)ccc1Cl
inactive: [1] | [14] | [3] | [5] | [6] | [7] | [8] | [9] | [11] | [12] | [13]

C[C@H]1C[C@H](O)c2ccsc2S1(=O)=O
not listed: [14] | [15] | [16] | [17] | [18] | [19] | [20]
inactive: all other assays above

CC[N+]1(CC)CCC(=C(c2ccccc2)c2ccccc2)C1C (configuration not stated)
inactive: [1] | [14] | [3] | [4] | [5] | [7] | [9] | [12]

Cc1ccc(CCn2c3c(c4cc(Cl)ccc42)CN(C)CC3)cn1
inactive: [1] | [14] | [4] | [5] | [7] | [10] | [11] | [12] | [13]

Nc1ccc(O)cc1
active: [5] 15 µM
inactive: [1] | [14] | [3] | [6] | [7] | [8] | [10] | [11] | [12] | [13]

CC(=O)CC/C=C(\C)CC/C=C(\C)CC/C=C(\C)CCC=C(C)C
not listed: [14] | [15] | [16] | [17] | [18] | [19] | [20]
inactive: all other assays above

CO[C@@]1(NC(=O)CSC[C@@H](N)C(=O)O)C(=O)N2C(C(=O)O)=C(CSc3nnnn3C)CS[C@@H]21
not listed: [2] | [4] | [15] | [16] | [17] | [18] | [19] | [20]
inactive: all other assays above

Cc1nc2n(c(=O)c1CCN1CCC(C(=O)c3ccc(F)cc3)CC1)CCS2
inactive: [1] | [14] | [3] | [4] | [5] | [7] | [9] | [10] | [11] | [12] | [13]

CC1(C)S[C@@H]2[C@H](NC(=O)C(c3ccccc3)S(=O)(=O)O)C(=O)N2[C@H]1C(=O)O (some centres not stated)
inactive: [1] | [2] | [3] | [4] | [5] | [6] | [7] | [8] | [9] | [13]
